# Source: PubChem BioAssay
# Activity calls are given as the source filed them.
# Legend:
# [1] = anti-His antibody binders, primary screen, artefact control for SMM control protein annotation, biochemical, small-molecule microarray, 635 nm fluorescence (AID 1128); settings: anti-His Alexa647 antibody binding, higher = more signal;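 also: score merges feature fluorescence with signal-to-noise for each printed compound spot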
# [2] = system: Human papillomavirus type 1a E7 protein (residues 1-88); assay: HPV1a E7 small-molecule binders, primary screen, biochemical, small-molecule microarray, residues 1-88, 635 nm (AID 1129); settings: small-molecule microarray binding, fluorescence 635 nm; higher = more signal
# [3] = biological target: Focal adhesion kinase 1 (Homo sapiens) (UniProt Q05397); assay: small-molecule microarray binders of FAK, primary screen, biochemical, 635/667 nm fluorescence, BSA, DTT (AID 1130); settings: PTK2 binding, 635 nm fluorescence, higher = more signal;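 also: composite of spot emission at 667 nm and signal to noise over triplicate slides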
# Chain of Focal adhesion kinase 1 (Homo sapiens) (Q05397 whole entry, looked up): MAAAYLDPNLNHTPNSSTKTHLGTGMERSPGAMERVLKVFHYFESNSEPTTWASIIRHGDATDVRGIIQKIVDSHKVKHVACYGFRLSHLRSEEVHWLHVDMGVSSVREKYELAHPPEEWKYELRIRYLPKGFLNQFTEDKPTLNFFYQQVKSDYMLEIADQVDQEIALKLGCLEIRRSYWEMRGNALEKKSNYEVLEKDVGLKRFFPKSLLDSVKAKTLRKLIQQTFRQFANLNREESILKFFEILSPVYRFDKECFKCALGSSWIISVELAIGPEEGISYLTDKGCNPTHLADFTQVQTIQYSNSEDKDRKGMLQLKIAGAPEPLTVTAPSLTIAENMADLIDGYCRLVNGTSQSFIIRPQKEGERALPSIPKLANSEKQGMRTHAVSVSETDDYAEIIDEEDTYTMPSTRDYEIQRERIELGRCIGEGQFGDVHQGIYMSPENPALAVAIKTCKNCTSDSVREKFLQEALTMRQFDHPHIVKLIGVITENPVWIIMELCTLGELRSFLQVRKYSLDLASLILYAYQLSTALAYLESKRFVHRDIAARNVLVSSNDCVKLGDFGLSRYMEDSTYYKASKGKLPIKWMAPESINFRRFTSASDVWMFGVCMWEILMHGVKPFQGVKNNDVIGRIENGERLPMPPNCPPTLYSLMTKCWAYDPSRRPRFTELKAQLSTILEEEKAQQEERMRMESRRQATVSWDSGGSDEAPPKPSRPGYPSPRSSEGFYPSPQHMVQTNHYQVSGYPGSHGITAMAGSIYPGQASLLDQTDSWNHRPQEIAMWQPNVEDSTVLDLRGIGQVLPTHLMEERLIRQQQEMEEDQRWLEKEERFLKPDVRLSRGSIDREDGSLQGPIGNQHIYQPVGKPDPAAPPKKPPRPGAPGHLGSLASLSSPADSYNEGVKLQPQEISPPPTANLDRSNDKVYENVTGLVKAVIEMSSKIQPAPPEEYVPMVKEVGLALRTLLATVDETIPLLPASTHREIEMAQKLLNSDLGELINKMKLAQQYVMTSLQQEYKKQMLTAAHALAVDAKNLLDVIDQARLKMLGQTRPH
# [4] = system: Fibrinogen (Alexa647-labelled); assay: fibrinogen binders on compound microarrays, profiling panel, artefact control for SMM control-protein annotation, biochemical, small-molecule microarray, 635/667 nm fluorescence (AID 1131); settings: fibrinogen-A647 binding fluorescence, higher = more signal;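 also: z-score merges 667 nm fluorescence with per-spot signal-to-noise over triplicate slides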
# [5] = biological target: Follistatin (Homo sapiens) (UniProt P19883); assay: follistatin binders on small-molecule microarrays, primary screen, biochemical, small-molecule microarray, 635/667 nm fluorescence (AID 1132); settings: FST binding, 635 nm fluorescence, higher = more signal
# Chain of Follistatin (Homo sapiens) (P19883 whole entry, looked up): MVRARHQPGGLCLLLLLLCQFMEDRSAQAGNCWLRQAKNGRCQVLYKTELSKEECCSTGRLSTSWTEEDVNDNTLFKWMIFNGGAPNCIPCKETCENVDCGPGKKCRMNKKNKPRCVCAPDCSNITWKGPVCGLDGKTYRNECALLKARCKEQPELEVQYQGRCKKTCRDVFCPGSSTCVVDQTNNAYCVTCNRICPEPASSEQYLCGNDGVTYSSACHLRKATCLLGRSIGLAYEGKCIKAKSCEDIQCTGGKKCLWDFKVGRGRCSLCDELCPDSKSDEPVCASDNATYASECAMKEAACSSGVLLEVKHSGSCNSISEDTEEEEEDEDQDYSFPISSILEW
# [6] = biological target: Fibroblast growth factor 2 (Homo sapiens) (UniProt P09038); assay: FGF2 binders on small-molecule microarrays, primary screen, biochemical, small-molecule microarray, 635/667 nm fluorescence (AID 1133); settings: small-molecule microarray binding, FGF2, fluorescence 635/667; higher = more signal
# Chain of Fibroblast growth factor 2 (Homo sapiens) (P09038 whole entry, looked up): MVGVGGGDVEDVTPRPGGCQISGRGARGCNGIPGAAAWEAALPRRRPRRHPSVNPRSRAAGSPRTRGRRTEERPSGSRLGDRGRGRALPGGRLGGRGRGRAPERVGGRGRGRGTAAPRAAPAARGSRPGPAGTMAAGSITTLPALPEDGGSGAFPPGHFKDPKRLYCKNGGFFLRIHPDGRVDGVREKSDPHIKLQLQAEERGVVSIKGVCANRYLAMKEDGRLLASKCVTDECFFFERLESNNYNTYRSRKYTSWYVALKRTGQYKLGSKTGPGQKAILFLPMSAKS
# [7] = mitochondrial membrane potential change in A549 cells, profiling panel, cell-based, JC-1 fluorescence, basal, 24 h, 100 nL (AID 1138); settings: higher = more signal;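 also: A549 lung adenocarcinoma cells under basal conditions with no added stimulus; test concentration not given here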
# Lefty1 = Lefty1 binders on small-molecule microarrays, primary screen, biochemical, small-molecule microarray, 635/667 nm fluorescence (AID 1139); settings: small-molecule microarray binding, fluorescence 635/667; higher = more signal
# [8] = system: wheat germ agglutinin (Triticum aestivum), Alexa647-labelled; assay: wheat germ agglutinin binders on compound microarrays, profiling panel, artefact control for SMM control-protein annotation, biochemical, small-molecule microarray, 635/667 nm fluorescence (AID 1140); settings: WGA-A647 binding, 635 nm fluorescence, higher = more signal;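 also: score merges 667 nm feature emission with signal to noise over triplicate slides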
# [9] = biological target: Luciferin 4-monooxygenase (Photinus pyralis) (UniProt P08659); assay: firefly luciferase enzyme inhibitors, primary screen, biochemical, luminescence, purified enzyme, 2006 set (AID 1141); settings: SteadyGlo luminescence, 30 min, higher = more signal, called active from +8 up or from −8 down;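 also: cell-free assay with purified firefly luciferase at 100 ng per well in PBS; test concentration not given here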
# Chain of Luciferin 4-monooxygenase (Photinus pyralis) (P08659 whole entry, looked up): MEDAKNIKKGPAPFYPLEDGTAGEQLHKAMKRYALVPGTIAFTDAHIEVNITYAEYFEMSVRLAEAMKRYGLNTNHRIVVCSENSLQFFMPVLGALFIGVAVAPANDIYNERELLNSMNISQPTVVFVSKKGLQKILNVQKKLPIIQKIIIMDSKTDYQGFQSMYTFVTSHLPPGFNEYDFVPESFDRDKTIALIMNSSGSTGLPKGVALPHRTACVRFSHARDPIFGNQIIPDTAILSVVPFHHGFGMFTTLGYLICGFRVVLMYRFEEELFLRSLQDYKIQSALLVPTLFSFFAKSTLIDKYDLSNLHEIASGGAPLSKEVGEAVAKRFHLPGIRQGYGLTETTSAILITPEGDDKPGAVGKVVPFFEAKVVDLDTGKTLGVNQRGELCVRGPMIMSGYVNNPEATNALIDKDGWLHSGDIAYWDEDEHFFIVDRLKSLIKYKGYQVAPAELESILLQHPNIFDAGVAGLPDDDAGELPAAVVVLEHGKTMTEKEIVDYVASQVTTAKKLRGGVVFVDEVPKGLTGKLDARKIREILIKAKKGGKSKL
Compound,composite z-score [1],composite z-score [2],composite z-score [3],composite z-score [4],composite z-score [5],composite z-score [6],z-score [7],composite z-score (Lefty1),composite z-score [8],z-score [9]
CCCC1(C(=O)OC)C=C2C(=C(C)C(=O)C2C)CN1 (stereo not given),2.81,-0.0152,0.0853,0.892,0.503,-0.343,0.511,-0.451,0.594,2.26 (inactive)
[N-]=[N+]=NCc1ccccc1[C@H]1OC(c2ccc(OCCCO)cc2)=N[C@@]1(Cc1ccccc1N=[N+]=[N-])C(=O)NCC(O)CO (stereo not given in full),0.363,1.22,0.566,0.711,1.13,-0.401,0.118,0.194,1.12,-2.09 (inactive)
COC(=O)[C@@]1(Cc2ccc(OC)cc2)[C@H]2c3cc(C(=O)N4CCCC4)n(CCO)c3C[C@H]2CN1C(=O)c1ccccc1,0.603,1.18,1.05,0.875,0.113,-0.2,-0.117,-0.539,1.03,1.01 (inactive)
COc1ccc(CCNC(=O)[C@@]2(Sc3ccc(C)cc3)CC(=O)N(Cc3ccccc3C(F)(F)F)[C@@H]2c2ccc(CO)cc2I)cc1,2.42,0.0953,-0.326,0.685,-0.706,-0.512,1.56,-1.63,0.827,-0.555 (inactive)
CC1=C2[C@@H](CCc3ccccc3)OB(O)C[C@@H]2[C@@H]2C(=O)N(Cc3ccccc3)C(=O)[C@@H]2C1,0.0349,0.55,-0.0683,0.987,0.946,0.33,0.758,0.388,0.505,-0.653 (inactive)
C=C[C@@H](CO)N(Cc1ccc(OC)cc1)S(=O)(=O)c1ccc(Br)cc1,1.53,0.687,0.188,-0.0952,0.351,0.965,0.739,-0.327,0.316,0.356 (inactive)
